Bioassay records: PubChem BioAssay, National Center for Advancing Translational Sciences (NCATS)
HCMV antiviral: blocks human cytomegalovirus replication | 410,000 tested, 4.5% active | HFF cells, HCMV-luciferase reporter, 72 h; hits give low values | activity change, negative = inhibition, % at 57.5 µM; in the data active means activity change below about -60%; inconclusive means no clear call, values can overlap the other calls; inactive means above about -39%; further: on the % scale 0 is the no-effect control and ±100 the full control effect
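Two-dose cell screen: HFF monolayers treated with compounds and infected with luciferase-expressing HCMV at 1 PFU/cell, 72 h at 37C, then lysed for luciferase measurement.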
Pf growth 96h: inhibits malaria parasite growth, 96 h; P. falciparum luciferase reporter growth, 96 h; Potency, µM (doses to about 28.7 µM), for inactives: at the highest dose activity change, negative = inhibition, most hits filed as inhibitors; 320,000 tested, 6.9% active; AID 504834; further: potency means the concentration at half of the fitted maximal effect; on the % scale 0 is the no-effect control and ±100 the full control effect
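Plates of compound plus infected erythrocytes (2% hematocrit, 0.05% parasitemia final) incubate 96 hours, 37 C, 5% CO2. Detection reagent added; reduced luminescence from the parasites' luciferase reporter flags inhibition.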
Pf growth 48h: P. falciparum growth inhibition at 48 hours (one generation); P. falciparum luciferase growth in erythrocytes, 48 h; Potency, µM (titrated, usually from 28.7 µM), without a hit: top-dose activity change, negative = inhibition, most hits filed as inhibitors; 310,000 tested, 5.9% active; AID 504832; further: potency means the concentration at half of the fitted maximal effect; on the % scale 0 is the no-effect control and ±100 the full control effect
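In quantitative HTS format, infected erythrocytes bearing luciferase-reporter parasites were treated for a single generation at 37 C. Luminescence after adding detection reagent served as the growth measure.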
Cycloheximide cs: affects cycloheximide protein synthesis inhibition readout, counter-screen; 300,000 tested, 12% active; max response, %; cell reporter, cycloheximide protein synthesis inhibition counterscreen; in the data active means max response mostly above about 13%, no sharp cut-off; inactive means mostly below about 14%; further: read at 38.3 µM for the half of the compounds with a filed dose; 0% is about no effect
Shiga toxin inh: blocks Shiga toxin action in Vero cells; AID 2315; Vero cells, Shiga toxin protein synthesis inhibition reporter; 290,000 tested, 9.2% active; inhibition, % at 38.7 µM; in the data active means inhibition mostly above about 28%, no sharp cut-off; inactive means mostly below about 43%; further: 0% is about no effect
Numbers without * were called inactive; ? = inconclusive; nt = no result shown; + = active, no number. Rows were chosen to be rich in hits. Some 20% of all compounds tested hit in one or more screens of this group. Unless noted, the call rests on the fitted dose curve; in most records, active means well fitted inhibition curve with a large enough effect; inconclusive means small, poorly fitted or top-dose-only effect, or another doubt; inactive means no such curve, though single readings can be large or run the other way.

SMILES	HCMV antiviral	Pf growth 96h	Pf growth 48h	Cycloheximide cs	Shiga toxin inh
N#CCSc1ccc(-c2nc3ccccc3[nH]2)cn1	-22	?	66%	29*	44*
C[C@H](CCCC(C)(C)O)[C@H]1CC[C@H]2[C@@H]3CC=C4C[C@@H](O)CC[C@]4(C)[C@H]3CC[C@]12C	nt	-6%	2%	nt	nt
Cc1ccc2nc(SCC(=O)c3cc(C)n(C)c3C)[nH]c2c1	-3	-70%	nt	13	28
COc1ccc(C(=O)Nc2ccc3c(c2)C(=O)N(C)C3=O)cc1OC	nt	-1%	0%	17*	32*
Brc1c(OCCOCCn2cncn2)ccc2ccccc12	73	?	71%	20*	27*
Cc1cccc(OCC(=O)Nc2ccc3c(C)cc(=O)oc3c2)c1	13	38%	35%	5	-3
NC(=O)c1ccccc1NC(=O)Nc1ccccc1Cl	9	29%	-1%	15	17
O=C(Nc1ccc(CN2CCOCC2)cc1)c1ccc2ccccc2c1	2	?	24%	59*	46*
C=CCn1c(C)cc(C(=O)COC(=O)c2n[nH]c(=O)c3ccccc23)c1C	30	nt	nt	nt	nt
COc1ccccc1CNC(=O)CCn1cnc2ccccc2c1=O	8	nt	nt	nt	nt
COc1cc(NC(=O)CSc2nc3[nH]c(=O)cc(O)c3s2)cc(OC)c1OC	-2	11%	-13%	nt	nt
Cc1cc(SCC(=O)c2ccc3c(c2)OCO3)nc2ccccc12	-28	?	nt	14	13
Cn1c(=O)c2c(nc(NCCc3ccccc3)n2Cc2ccc(F)cc2)n(C)c1=O	-24	?	12µM*	8	-13
O=C(COC(=O)COc1ccccc1)Nc1ccc(S(=O)(=O)N2CCOCC2)cc1	-2	-15%	-15%	1	-4
Cc1nc(N/N=C/c2ccccn2)sc1C	-98*	-100%	-71%	7	0
O=C(/C=C/c1ccc(Cl)c([N+](=O)[O-])c1)Nc1cccc(NC(=O)c2ccco2)c1	21	?	12µM*	36*	67*
CC(=O)c1cccc(NC(=O)c2ccc3c(c2)OCO3)c1	75	?	84%	52*	nt
CC(C)Nc1nc(NC(C)C)nc(N(C#N)C(C)C(=O)N(C)C)n1 (centres undefined)	nt	5.2µM*	-8%	7	34
O=C(CN(C1CCCCC1)S(=O)(=O)c1ccc(F)cc1)NCC1CCCO1 (centres undefined)	0	nt	nt	nt	nt
COc1cc(CN2C[C@@H](CO)O[C@@H](n3cnc4c(N5CCN(c6ccccc6)CC5)ncnc43)C2)cc(OC)c1OC	-34	nt	nt	nt	nt
COc1cccc(NC(=O)C2CCCN2C(=O)NC2CCCCC2)c1 (centres undefined)	-2	26%	-13%	-3	-5
N#CCC(=O)Nc1ccc(C(F)(F)F)cc1N1CCOCC1	-16	-11%	-26%	-2	-5
COc1cccc(-n2c(=O)c3c(C)c(C(=O)N(C)C)sc3n(Cc3ccc(F)cc3Cl)c2=O)c1	50	nt	nt	nt	nt
COc1ccc(-c2nc3ccc(C(=O)NCC(OC)OC)cc3nc2-c2ccc(OC)cc2)cc1	-60*	32%	?	12	0
CCCCCCCCCCCC(=O)c1c(O)cccc1O	21	88%	27%	-1	-16
SMILES	HCMV antiviral	Pf growth 96h	Pf growth 48h	Cycloheximide cs	Shiga toxin inh
O=C1CCSc2ccc(Cl)cc2N1Cc1ccccc1	11	14%	8%	-2	-9
COCCC(=O)N1CCC(Oc2ccc(C(=O)N(C)C3CCCCC3)cc2)CC1	-12	?	-6%	12*	nt
CC(=O)C1=NN(c2ccccc2)C(c2ccc3c(c2)OCO3)N1c1ccc(N2CCOCC2)cc1 (centres undefined)	53	?	15µM*	-3	-4
O=C(NNS(=O)(=O)c1ccc(F)cc1)c1cc2ccccc2cc1O	-34	2%	39%	-3	-2
COc1ccc(C(C)=O)cc1COC(=O)CCCN1C(=O)c2ccccc2C1=O	66	14%	-18%	-1	-8
O=S1(=O)N[C@H](Cc2ccccc2)COc2cc(F)ccc21	-22	nt	nt	nt	nt
O=C(/C=C/c1ccc(O)cc1)c1ccc(O)cc1O	29	?	?	29*	34
Cc1cc(C(=O)Cn2cc(C(F)(F)F)ccc2=O)c(C)n1-c1ccccc1	-35	52%	-6%	10	19
COCc1ccc(C(=O)N2CCCC(Nc3ccc4c(c3)OCCO4)C2)o1 (centres undefined)	1	20%	-17%	4	11
COc1ccc(/C=C/C(=O)OC(C)CN2CCOCC2)cc1 (centres undefined)	-5	56%	41%	-4	-5
COc1ccc(N2CC(=O)N(c3ccccc3)C2=S)cc1	22	?	21%	27*	32
COc1ccc2oc(=O)c(C(=O)Nc3cccc(C(=O)O)c3)cc2c1	107	nt	nt	nt	nt
COC(=O)[C@@H](NC(=O)N(C1CCCCC1)C1CCCCC1)C(C)C	-2	1.7µM*	-22%	-1	-9
Cc1ccc(Cl)cc1N1CCN(CCNC(=O)Nc2ccccc2Cl)CC1	10	nt	nt	nt	nt
COc1ccc(CNCCC(c2ccc(OC(C)C)cc2)C(C)C)cc1OC (centres undefined)	-104*	?	?	-3	-11
CN(Cc1nccn1C)C(=O)c1ccc2nc(Cc3ccccc3F)oc2c1	0	?	2%	55*	69*
CN1CCN(c2ccc([N+](=O)[O-])cc2C(=O)N2CCCCC2)CC1	12	12µM*	0%	-3	-1
CCCc1c(-c2ccc(F)cc2F)ncn1Cc1ccccc1OC	-78*	nt	nt	nt	nt
C[C@H](CO)N1C[C@H](C)[C@@H](CN(C)S(=O)(=O)c2ccc(F)cc2)Oc2c(NS(=O)(=O)c3ccccc3)cccc2C1=O	-15	nt	nt	nt	nt
Clc1ccc(-c2ccc(/C=N/Nc3cc(N4CCOCC4)nc(N4CCOCC4)n3)o2)cc1	-34	-2%	9.3µM*	-2	-2
C=C1CCN(C(Cc2ccccc2)C(=O)O)S(=O)(=O)c2ccccc21 (centres undefined)	nt	nt	nt	-5	-7
CCN(CC(=O)Nc1ccc2c(c1)OCCO2)Cc1cc(=O)oc2c(C)c(C)ccc12	135	1%	?	9.1*	-4
CN(Cc1nc(-c2ccc(Cl)cc2)no1)C(=O)c1ccco1	-3	8%	32%	12*	44
Cc1ccc(C(=O)Nc2nnc(S(=O)(=O)N(C)Cc3ccc(F)cc3)s2)cc1	+	nt	nt	nt	nt
Cc1noc(C)c1COc1cccc(C(=O)Nc2ccc(OCc3ccccc3)cc2)c1	-21	-20%	-3%	12*	27
O=C1c2ccccc2C(c2nnnn2-c2ccc3c(c2)OCCO3)N1CCc1ccccc1F (centres undefined)	-22	nt	nt	nt	nt
Cc1ccc2nc(NC3=NC(CC(=O)O)C(=O)N3)nc(C)c2c1 (centres undefined)	-8	1%	25%	1	21
CCOC(=O)[C@H]1[C@H]2COc3ccc(OC)cc3[C@@H]2N2C(=O)CN(Cc3ccc(C)cc3)C(=O)[C@@]12C	3	3.7µM*	10µM*	nt	nt
CCc1ccc(/C=C2\SC(=S)N(CCCC(=O)N(CCO)c3ccccc3)C2=O)cc1	-98*	nt	nt	nt	nt
O=C1c2ccccc2C(Nc2ccccc2F)N1c1cccnc1 (centres undefined)	17	14%	nt	-4	-21
